± gives the standard deviation of the averaged measurements. About 5,400 targets were measured; listed, in parts, are those with the largest changes and a random draw of the rest.
Compound: Nc1nc2c(ncn2[C@@H]2O[C@H](COP(=O)(O)OP(=O)(O)OP(=O)(O)O)[C@@H](O)[C@H]2O)c(=O)[nH]1 [guanosine triphosphate]
Assay: NP40-soluble protein abundance relative to vehicle (solubility fold change) (ratio); higher = more soluble protein in presence of GTP
Procedure: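 Solubility proteome profiling in Jurkat crude lysate. Lysate was treated with Mg-GTP (0.1-10 mM) for 10 min at room temperature and 3 min at 37 °C, then solubilised with 0.8% NP40 and benzonase, followed by ultracentrifugation. Proteins were quantified by TMT10 LC-MS/MS; the value is the NP40-soluble abundance relative to the NP40-processed vehicle, from 3 independent experiments.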

Sequence of UniProt P80217 (P80217 whole entry): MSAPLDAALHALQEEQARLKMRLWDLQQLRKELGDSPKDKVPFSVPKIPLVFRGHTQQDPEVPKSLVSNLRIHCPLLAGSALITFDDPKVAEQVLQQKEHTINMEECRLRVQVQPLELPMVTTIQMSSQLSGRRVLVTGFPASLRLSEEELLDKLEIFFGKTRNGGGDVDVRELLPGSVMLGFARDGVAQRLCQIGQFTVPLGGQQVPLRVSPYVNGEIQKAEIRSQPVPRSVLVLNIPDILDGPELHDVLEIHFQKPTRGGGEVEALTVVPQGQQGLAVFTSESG
Sequence of UniProt P62879 (P62879 whole entry): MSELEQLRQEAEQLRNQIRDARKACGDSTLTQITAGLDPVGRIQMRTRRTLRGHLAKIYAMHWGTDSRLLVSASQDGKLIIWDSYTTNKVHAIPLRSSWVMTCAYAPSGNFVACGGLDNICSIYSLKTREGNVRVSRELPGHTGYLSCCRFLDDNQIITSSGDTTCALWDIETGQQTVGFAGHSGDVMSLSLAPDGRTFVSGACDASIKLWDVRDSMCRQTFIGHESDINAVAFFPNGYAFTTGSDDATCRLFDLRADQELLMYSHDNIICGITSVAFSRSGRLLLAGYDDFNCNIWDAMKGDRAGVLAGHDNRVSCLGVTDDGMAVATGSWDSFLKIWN
Sequence of UniProt Q86U70 (Q86U70 whole entry): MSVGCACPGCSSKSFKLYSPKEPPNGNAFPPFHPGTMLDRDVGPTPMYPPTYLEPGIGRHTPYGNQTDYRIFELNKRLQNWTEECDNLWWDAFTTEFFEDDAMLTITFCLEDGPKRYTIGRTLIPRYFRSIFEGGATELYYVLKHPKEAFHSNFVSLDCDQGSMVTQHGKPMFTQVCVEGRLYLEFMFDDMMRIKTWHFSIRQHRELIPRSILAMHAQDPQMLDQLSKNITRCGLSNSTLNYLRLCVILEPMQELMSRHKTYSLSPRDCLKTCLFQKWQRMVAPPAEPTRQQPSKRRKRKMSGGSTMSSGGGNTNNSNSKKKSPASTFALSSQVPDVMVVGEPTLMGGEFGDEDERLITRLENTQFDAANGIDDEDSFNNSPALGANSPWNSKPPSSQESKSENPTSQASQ
Sequence of UniProt Q92696 (Q92696 whole entry): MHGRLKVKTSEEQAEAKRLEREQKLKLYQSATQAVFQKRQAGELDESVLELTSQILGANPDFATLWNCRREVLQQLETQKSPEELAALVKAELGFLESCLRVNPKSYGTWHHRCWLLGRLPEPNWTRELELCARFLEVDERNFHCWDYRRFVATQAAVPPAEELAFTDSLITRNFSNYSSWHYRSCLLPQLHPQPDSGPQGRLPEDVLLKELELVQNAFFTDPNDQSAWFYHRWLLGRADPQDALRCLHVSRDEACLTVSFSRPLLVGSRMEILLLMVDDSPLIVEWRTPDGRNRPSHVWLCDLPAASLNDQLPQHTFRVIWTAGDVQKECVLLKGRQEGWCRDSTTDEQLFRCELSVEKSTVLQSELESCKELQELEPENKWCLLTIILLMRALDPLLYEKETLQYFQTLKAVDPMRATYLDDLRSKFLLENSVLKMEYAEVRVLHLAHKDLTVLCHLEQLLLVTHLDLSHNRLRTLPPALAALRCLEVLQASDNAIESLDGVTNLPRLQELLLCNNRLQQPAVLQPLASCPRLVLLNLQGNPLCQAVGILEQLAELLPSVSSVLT

Target	NP40-soluble protein abundance (concentration: 0.1mM)	NP40-soluble protein abundance (concentration: 0.5mM)	NP40-soluble protein abundance (concentration: 1mM)	NP40-soluble protein abundance (concentration: 2mM)	NP40-soluble protein abundance (concentration: 4mM)	NP40-soluble protein abundance (concentration: 6mM)	NP40-soluble protein abundance (concentration: 8mM)	NP40-soluble protein abundance (concentration: 10mM)
LDB1 (UniProt Q86U70)	1.066 ± 0.0088	1.04 ± 0.05	1 ± 0.056	0.989 ± 0.024	0.938 ± 0.043	0.951 ± 0.021	0.968 ± 0.047	0.931 ± 0.036
UniProt Q86V81	0.939 ± 0.019	0.943 ± 0.079	1.12 ± 0.036	1.25 ± 0.097	1.5 ± 0.047	1.73 ± 0.054	1.95 ± 0.1	2.52 ± 0.13
UniProt P62879	0.978 ± 0.035	1.01 ± 0.064	0.917 ± 0.031	0.947 ± 0.074	0.924 ± 0.05	0.937 ± 0.054	0.913 ± 0.048	0.893 ± 0.09
RABGGTA (UniProt Q92696)	1.04 ± 0.026	1.04 ± 0.075	0.896 ± 0.022	0.916 ± 0.068	0.91 ± 0.037	0.889 ± 0.032	0.847 ± 0.037	0.849 ± 0.07
UniProt P80217|P80217-2	0.97 ± 0.043	1.01 ± 0.063	0.926 ± 0.044	0.902 ± 0.076	0.877 ± 0.059	0.911 ± 0.067	0.934 ± 0.052	0.938 ± 0.051

From the supplement of paper PMC6411743
